{"source": "PubChem BioAssay (NCATS)", "note": "Records with an inconclusive call do not appear. A call without a number means that no potency is given here. Values without a mark were called inactive. Active and inactive are the calls of the source. The call rests on the fitted dose curve. Potency means the concentration at half of the fitted maximal effect."}
{"assay": "Cytotoxicity counterscreen for inhibitors of SARS-CoV-2 cell entry (AID 1645845); further: nearly all actives have a fitted effect of over 50% in size", "details": "cell viability (SARS-CoV-2 entry assay cells); series mostly up to 57.1 µM; activity change, negative = cytotoxicity: at the top concentration", "in_short": "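Expi293F/hACE2 cells seeded overnight; cpd pin-transferred in DMSO, 1 h preincubation, + media, 48 h 37 C 5% CO2; ATPLite 1step luminescence; normalized to cells and no cells.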", "units": {"activity change, negative = cytotoxicity": "%"}}
{"smiles": "CC(C)NCC(O)c1ccc(O)c(O)c1", "note": "(stereo not given)", "Potency": "inactive"}
{"smiles": "O=C1Cc2cc(CCN3CCN(c4nsc5ccccc45)CC3)c(Cl)cc2N1", "outcome": "inactive"}
{"smiles": "CC12CC3CC(C)(C1)CC(N)(C3)C2", "Potency": "inactive"}
{"smiles": "CCn1cc(C(=O)O)c(=O)c2cc(F)c(N3CCNCC3)cc21", "Potency": "inactive"}
{"smiles": "CN(CCOc1ccc(CC2SC(=O)NC2=O)cc1)c1ccccn1", "note": "(stereo not given)", "activity change, negative = cytotoxicity": 1.44}
{"smiles": "CCC(=O)O[C@H]1[C@H](O[C@@H]2[C@@H](C)[C@H](O[C@H]3C[C@@](C)(OC)[C@@H](O)[C@H](C)O3)[C@@H](C)C(=O)O[C@H](CC)[C@@](C)(O)[C@H](O)[C@@H](C)C(=O)[C@H](C)C[C@@]2(C)O)O[C@H](C)C[C@@H]1N(C)C", "activity change, negative = cytotoxicity": 2.05}
{"smiles": "CNCCCN1c2ccccc2CCc2ccccc21", "activity change, negative = cytotoxicity": -9.34}
{"smiles": "Cc1ccsc1C(=CCCN1CCC[C@@H](C(=O)O)C1)c1sccc1C", "Potency": "inactive"}
{"smiles": "CCCCc1ncc(/C=C(\\Cc2cccs2)C(=O)O)n1Cc1ccc(C(=O)O)cc1", "outcome": "inactive"}
{"smiles": "Cc1nc2n(c(=O)c1CCN1CCC(c3noc4cc(F)ccc34)CC1)CCC[C@H]2O", "outcome": "inactive [at 27.1 µM]"}
{"smiles": "C[C@@H]1CC(=O)NN=C1c1ccc(NN=C(C#N)C#N)cc1", "activity change, negative = cytotoxicity": -16.5}
{"smiles": "CC1(C)S[C@@H]2[C@H](NC(=O)[C@H](N)c3ccccc3)C(=O)N2[C@H]1C(=O)O", "outcome": "inactive"}
{"smiles": "C[C@]12CC[C@@H]3c4ccc(O)cc4C[C@@H](CCCCCCCCCS(=O)CCCC(F)(F)C(F)(F)F)[C@H]3[C@@H]1CC[C@@H]2O", "note": "(stereo not given in full)", "activity change, negative = cytotoxicity": -3.85}
{"smiles": "CCCN(CCC)CCc1cccc2c1CC(=O)N2", "outcome": "inactive"}
{"smiles": "CC(C)c1nc(CN(C)C(=O)N[C@H](C(=O)N[C@@H](Cc2ccccc2)C[C@H](O)[C@H](Cc2ccccc2)NC(=O)OCc2cncs2)C(C)C)cs1", "outcome": "inactive"}
{"smiles": "CN1CCN(C2=Nc3ccccc3Oc3ccc(Cl)cc32)CC1", "outcome": "inactive"}
{"smiles": "CN1CCN(CCCN2c3ccccc3Sc3ccc(Cl)cc32)CC1", "activity change, negative = cytotoxicity": -18.5}
{"smiles": "CN(C)c1nc(N(C)C)nc(N(C)C)n1", "Potency": "inactive"}
{"smiles": "O=c1[nH]cc(F)c(=O)[nH]1", "Potency": "inactive"}
{"smiles": "CN1C(=O)CC(C)(c2ccccc2)C1=O", "note": "(stereo not given)", "activity change, negative = cytotoxicity": 1.48}
{"smiles": "CCN(CC)CCOC(=O)C1(C2CCCCC2)CCCCC1", "activity change, negative = cytotoxicity": -3.3}
{"smiles": "O=NN(CCCl)C(=O)NCCCl", "activity change, negative = cytotoxicity": 3.11}
{"smiles": "Cc1ccc(-n2[nH]c(C)c(N=Nc3cccc(-c4cccc(C(=O)O)c4)c3O)c2=O)cc1C", "outcome": "inactive"}
{"smiles": "OC(Cn1cncn1)(Cn1cncn1)c1ccc(F)cc1F", "Potency": "inactive"}
{"smiles": "COC1=CC(=O)C[C@@H](C)[C@]12Oc1c(Cl)c(OC)cc(OC)c1C2=O", "activity change, negative = cytotoxicity": -20.7}
{"smiles": "C[n+]1ccccc1/C=N/O", "activity change, negative = cytotoxicity": -3.64}
{"smiles": "C=C[C@H]1CN2CC[C@H]1C[C@@H]2[C@@H](O)c1ccnc2ccc(OC)cc12", "outcome": "inactive"}
{"smiles": "CN1CCc2cccc3c2[C@H]1Cc1ccc(O)c(O)c1-3", "outcome": "inactive"}
{"smiles": "NCCC(O)(P(=O)(O)O)P(=O)(O)O", "outcome": "inactive"}
{"smiles": "CCN(CC)CCCC(C)Nc1ccnc2cc(Cl)ccc12", "note": "(stereo not given)", "Potency": "inactive"}
{"smiles": "CNS(=O)(=O)CCc1ccc2[nH]cc(C3CCN(C)CC3)c2c1", "outcome": "inactive"}
{"smiles": "CCCCN1C[C@H](O)[C@@H](O)[C@H](O)[C@H]1CO", "activity change, negative = cytotoxicity": -3.25}
{"smiles": "Cc1[nH]cnc1CN1CCc2c(c3ccccc3n2C)C1=O", "outcome": "inactive"}
{"smiles": "Cc1onc(-c2ccccc2Cl)c1C(=O)N[C@@H]1C(=O)N2[C@@H]1SC(C)(C)[C@@H]2C(=O)O", "outcome": "inactive"}
{"smiles": "CCCCc1oc2ccccc2c1C(=O)c1cc(I)c(OCCN(CC)CC)c(I)c1", "Potency": "inactive"}
{"smiles": "CN1CCN(C2=Nc3cc(Cl)ccc3Nc3ccccc32)CC1", "Potency": "inactive"}
{"smiles": "C#Cc1cccc(Nc2ncnc3cc(OCCOC)c(OCCOC)cc23)c1", "Potency": "inactive"}
{"smiles": "NC[C@H](O)c1ccc(O)c(O)c1", "Potency": "inactive"}
{"smiles": "CC#C[C@]1(O)CC[C@H]2[C@@H]3CCC4=CC(=O)CCC4=C3[C@@H](c3ccc(N(C)C)cc3)C[C@@]21C", "Potency": "inactive"}
{"smiles": "OCCN1CCN(CCCN2c3ccccc3Sc3ccc(Cl)cc32)CC1", "Potency": "28.2 µM (active)"}
